We go through 20 molecules from PubChem BioAssay.

By inhibition is commonly meant the relative decrease from the control value, in per cent.

A short description of experiment [1]: antimalarial activity against Dd2 strain (AID 2302;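 active = growth inhibition above 50% at the single 2 µM test dose, taken to imply half-maximal potency below 2 µM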;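 note: 0% = DMSO untreated growth and 100% = chloroquine plus artemisinin killed control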). To be noted: P. falciparum Dd2 in RBCs, LDH growth readout, 72 h; at 2 µM; active compounds read high.
The nature of experiment [2]: human hepatoma cell viability loss – ATP luminescence, cytotoxicity control for P. falciparum antimalarial project, primary screen (AID 2303;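 active = inhibition above 50%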;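 note: 0% = DMSO wells and 100% = digitonin-killed cells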). The settings on record: HepG2 viability, 24-48 h, at 10 µM, active compounds read high.
In experiment [3] the target is L-lactate dehydrogenase (Plasmodium falciparum (isolate CDC / Honduras)) (UniProt Q27743). Description: PfLDH activity inhibition – cell lysate, 3D7 strain, counter-screen for P. falciparum growth inhibition project (AID 2304).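 Note: 0% = vehicle and 100% = reference inhibitor.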 The settings on record: P. falciparum 3D7 crude extract, LDH APAD/NBT absorbance; at 2 µM; active compounds read high. (In general: A counterscreen serves to expose hits that act by an unwanted route or on another target.)

Experiment [4] can be described thus: inhibition of 3D7 malaria parasite growth – strain 3D7 (AID 2306).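 Note: 0% = DMSO wells and 100% = chloroquine plus artemisinin control wells.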 The settings on record: P. falciparum 3D7 erythrocytic growth, LDH absorbance, 72 h; at 2 µM; active compounds read high.
The target of experiment [5] is Calcium-dependent protein kinase 1 (Plasmodium falciparum (isolate 3D7)) (UniProt P62344). Briefly: PfCDPK1 kinase inhibitors, biochemical, TCAMS library (AID 1159585; cut-off not given, nearly all actives have IC50 up to about 0.98 µM;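 note: inhibitors leave more ATP so luminescence rises with inhibition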). To be noted: recombinant PfCDPK1, Kinase-Glo ATP depletion luminescence. For orientation: Kinase-Glo measures the ATP left after a reaction by luminescence.
Experiment [6] deals with Plasmodium falciparum protein kinase 6 (PK6, PF3D7_1337100) (UniProt Q8IDW1). Description: PfPK6 kinase inhibitors, biochemical, TCAMS library (AID 1159586). The settings on record: recombinant PfPK6, Kinase-Glo ATP depletion luminescence.
In experiment [7] the target is Protein kinase 7 (PK7), Plasmodium falciparum 3D7 (PF3D7_0213400) (UniProt Q7YTF7). Briefly: inhibition of Plasmodium PK7 catalytic activity – biochemical, TCAMS antimalarial set, Kinase-Glo luminescence (AID 1159587). To be noted: recombinant PfPK7, Kinase-Glo ATP depletion luminescence.
Experiment [8] addresses Calcium-dependent protein kinase 4 (Plasmodium falciparum (isolate 3D7)) (UniProt Q8IBS5). Description: PfCDPK4 kinase inhibitors, biochemical, TCAMS library (AID 1159588; cut-off not given, nearly all actives have IC50 up to about 0.91 µM). To be noted: recombinant PfCDPK4, Kinase-Glo ATP depletion luminescence.

A number with no mark means an inactive call. For some of these results: Results with a measured potency or affinity are listed apart. Active and inactive are the calls of the source. Unless noted, the rule behind the calls is not given here.

Chain of L-lactate dehydrogenase (Plasmodium falciparum (isolate CDC / Honduras)) (Q27743 whole entry, looked up): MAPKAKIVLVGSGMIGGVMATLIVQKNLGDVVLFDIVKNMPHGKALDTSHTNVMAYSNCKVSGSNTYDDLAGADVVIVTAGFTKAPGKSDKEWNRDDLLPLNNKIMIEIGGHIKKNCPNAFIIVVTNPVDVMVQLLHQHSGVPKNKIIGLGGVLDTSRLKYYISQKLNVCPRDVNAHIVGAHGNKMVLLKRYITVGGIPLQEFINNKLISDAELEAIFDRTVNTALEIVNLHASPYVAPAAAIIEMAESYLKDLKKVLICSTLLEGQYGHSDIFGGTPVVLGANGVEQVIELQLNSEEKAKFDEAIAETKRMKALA
Chain of Calcium-dependent protein kinase 4 (Plasmodium falciparum (isolate 3D7)) (Q8IBS5 whole entry, looked up): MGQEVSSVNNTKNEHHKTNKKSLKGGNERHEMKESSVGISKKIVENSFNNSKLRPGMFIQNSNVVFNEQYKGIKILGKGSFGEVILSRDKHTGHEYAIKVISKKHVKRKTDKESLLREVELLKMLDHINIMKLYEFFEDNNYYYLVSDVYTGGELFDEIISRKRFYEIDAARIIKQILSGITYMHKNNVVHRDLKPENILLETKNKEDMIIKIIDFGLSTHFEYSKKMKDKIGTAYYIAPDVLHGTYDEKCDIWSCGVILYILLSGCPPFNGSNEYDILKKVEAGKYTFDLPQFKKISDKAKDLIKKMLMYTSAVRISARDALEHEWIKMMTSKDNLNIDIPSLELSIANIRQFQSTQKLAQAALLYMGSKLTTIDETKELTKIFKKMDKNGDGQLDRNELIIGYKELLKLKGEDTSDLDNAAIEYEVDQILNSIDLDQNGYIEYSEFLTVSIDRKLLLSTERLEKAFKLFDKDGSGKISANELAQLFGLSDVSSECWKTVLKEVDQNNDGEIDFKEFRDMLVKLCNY
Chain of Plasmodium falciparum protein kinase 6 (PK6, PF3D7_1337100) (Q8IDW1 1-305): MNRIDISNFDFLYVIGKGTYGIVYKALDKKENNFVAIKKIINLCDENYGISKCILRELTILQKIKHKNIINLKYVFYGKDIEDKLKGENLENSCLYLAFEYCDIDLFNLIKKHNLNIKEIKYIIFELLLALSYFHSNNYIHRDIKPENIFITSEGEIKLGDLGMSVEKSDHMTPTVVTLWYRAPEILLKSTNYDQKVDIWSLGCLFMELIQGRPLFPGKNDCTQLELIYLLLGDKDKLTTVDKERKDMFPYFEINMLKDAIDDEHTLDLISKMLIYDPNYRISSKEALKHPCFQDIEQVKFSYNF
Chain of Protein kinase 7 (PK7), Plasmodium falciparum 3D7 (PF3D7_0213400) (Q7YTF7 1-343): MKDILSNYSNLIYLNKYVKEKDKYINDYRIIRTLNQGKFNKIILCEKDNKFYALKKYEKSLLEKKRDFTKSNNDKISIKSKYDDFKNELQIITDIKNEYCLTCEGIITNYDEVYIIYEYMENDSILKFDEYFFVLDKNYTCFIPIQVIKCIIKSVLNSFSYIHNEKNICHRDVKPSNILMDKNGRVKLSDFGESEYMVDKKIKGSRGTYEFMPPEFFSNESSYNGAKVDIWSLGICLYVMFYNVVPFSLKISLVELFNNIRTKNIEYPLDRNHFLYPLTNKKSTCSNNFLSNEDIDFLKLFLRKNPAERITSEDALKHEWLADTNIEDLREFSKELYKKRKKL
Chain of Calcium-dependent protein kinase 1 (Plasmodium falciparum (isolate 3D7)) (P62344 whole entry, looked up): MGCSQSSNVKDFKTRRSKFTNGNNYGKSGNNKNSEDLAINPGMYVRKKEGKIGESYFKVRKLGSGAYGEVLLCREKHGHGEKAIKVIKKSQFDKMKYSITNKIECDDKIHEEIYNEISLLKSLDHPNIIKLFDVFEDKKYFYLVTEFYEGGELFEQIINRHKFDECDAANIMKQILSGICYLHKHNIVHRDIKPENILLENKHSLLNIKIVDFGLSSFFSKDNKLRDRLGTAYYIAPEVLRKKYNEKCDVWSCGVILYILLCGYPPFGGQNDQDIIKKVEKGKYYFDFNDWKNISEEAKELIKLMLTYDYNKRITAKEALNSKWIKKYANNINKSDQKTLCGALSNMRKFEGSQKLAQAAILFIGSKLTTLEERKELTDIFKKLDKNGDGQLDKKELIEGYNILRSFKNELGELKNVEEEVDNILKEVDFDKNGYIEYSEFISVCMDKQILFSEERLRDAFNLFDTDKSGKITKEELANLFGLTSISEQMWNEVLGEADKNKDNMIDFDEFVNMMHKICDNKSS

For `CCOc1cc(C(=O)NCCc2ccc(Cl)c(Cl)c2)ccc1-c1nc2ccc(Cl)cc2[nH]1`, the growth inhibition in experiment [1] is 47%; in experiment [4], 100% (active). Besides, the inhibition in experiment [2] was 9%; in experiment [3], -4%. For the same molecule, the outcome in experiment [5], in experiment [6], in experiment [7] and in experiment [8] was inactive.

On to `CC(C)(C)Oc1ccc(NC(=O)c2ccccc2O)cc1`, for which the growth inhibition in experiment [1] is 67% (active); in experiment [4], 86% (active). Further, the inhibition in experiment [2] was 4%; in experiment [3], -6%. In addition, the result in experiment [5], in experiment [6], in experiment [7] and in experiment [8] was inactive.

With `COc1ccccc1CCCON1C(N)=NC(N)=NC1(C)C`, the growth inhibition was 92% (active) in experiment [1] and 95% (active) in experiment [4]. Further, the inhibition was 68% (active) in experiment [2] and -1% in experiment [3]. Besides, the outcome in experiment [5], in experiment [6], in experiment [7] and in experiment [8] was inactive.

`NC1=NC(C=Cc2ccccc2)N(OCCCCCCON2C(N)=NC(N)=NC2C=Cc2ccccc2)C(N)=N1` (stereo not given): the growth inhibition in experiment [1] is 94% (active); in experiment [4], 97% (active). In addition, the inhibition was 17% in experiment [2] and 3% in experiment [3]. Besides, the result in experiment [5], in experiment [6], in experiment [7] and in experiment [8] was inactive.

For the molecule `CN(CCCCNC(=O)/C=C/c1ccccc1)C1CC2(CCN(C(=O)OC(C)(C)C)CC2)c2ccccc21` (stereo not given), the values for the growth inhibition in experiment [1] and in experiment [4] were 51% (active) and 87% (active), respectively. For the same molecule, the inhibition in experiment [2] is 11%; in experiment [3] it was 1%. Moreover, the result in experiment [5], in experiment [6], in experiment [7] and in experiment [8] was inactive.

For the molecule `c1ccc2cc3c(Nc4ccc(N5CCCCC5)cc4)ccnc3cc2c1`, the growth inhibition in experiment [1] was 36%; in experiment [4], 100% (active). Besides, the inhibition in experiment [2] was 21%; in experiment [3] it was -4%. Also, the outcome in experiment [5], in experiment [6], in experiment [7] and in experiment [8] was inactive.

As to `O=c1cc(NCCCN(Cc2cc3c(Cl)cc(Cl)cc3[nH]2)Cc2cc3c(Cl)cc(Cl)cc3[nH]2)[nH]c2ccccc12`, the values for the growth inhibition in experiment [1] and in experiment [4] were 80% (active) and 87% (active), respectively. In addition, the inhibition in experiment [2] is 23%; in experiment [3], -6%. The outcome in experiment [5], in experiment [6], in experiment [7] and in experiment [8] was inactive.

As to `CC(C)(C)c1ccc(CN2CCC(CNC(=O)c3cc(-c4ccccc4)nc4ccccc34)CC2)cc1`, the growth inhibition in experiment [1] is 36%; in experiment [4] it was 89% (active). Besides, the inhibition in experiment [2] was 33%; in experiment [3], -1%. Besides, the result in experiment [5], in experiment [6], in experiment [7] and in experiment [8] was inactive.

For the molecule `Cc1cccc(CNc2nc(C)cc(N[C@@H](CC(C)C)C(=O)NCc3cccc(F)c3)n2)c1`, the growth inhibition in experiment [1] is 32%; in experiment [4] it was 91% (active). For the same molecule, the inhibition in experiment [2] was 13%; in experiment [3] it was -3%. Moreover, the outcome in experiment [5], in experiment [6], in experiment [7] and in experiment [8] was inactive.

Turning to `O=C(N[C@@H](CC1CCCCC1)C(=O)NCCN1CCCC1)c1ccc(O)c(-c2cccc(C(F)(F)F)c2)c1`, the growth inhibition in experiment [1] is 55% (active); in experiment [4], 99% (active). Further, the inhibition in experiment [2] is -11%; in experiment [3] it was -4%. Besides, the result in experiment [5], in experiment [6], in experiment [7] and in experiment [8] was inactive.

As to `COc1cc2c(cc1C(F)(F)F)N(C(=O)Nc1cc(F)c(F)c(-c3cccnc3)c1)CC2`, the growth inhibition was 15% in experiment [1] and 90% (active) in experiment [4]. For the same molecule, the results for the inhibition in experiment [2] and in experiment [3] were 20% and 3%, respectively. In addition, the result in experiment [5], in experiment [6], in experiment [7] and in experiment [8] was inactive.

As for `CCN(CC)CCNc1ccc(Nc2ccnc3cc4ccccc4cc23)cc1`, the growth inhibition in experiment [1] is 99% (active); in experiment [4], 102% (active). The inhibition was 36% in experiment [2] and -8% in experiment [3]. Moreover, the result in experiment [5], in experiment [6], in experiment [7] and in experiment [8] was inactive.

With `Cc1cc(Nc2cccc(C(F)(F)F)c2)nc(NCc2ccccc2)n1`, the results for the growth inhibition in experiment [1] and in experiment [4] were 95% (active) and 102% (active), respectively. Moreover, the inhibition is 17% in experiment [2] and 0% in experiment [3]. Further, the result in experiment [5], in experiment [6], in experiment [7] and in experiment [8] was inactive.

For `CC(Sc1nc(-c2ccccc2)c(-c2ccccc2)o1)C(=O)NC1CC1` (stereo not given), the growth inhibition in experiment [1] was 91% (active); in experiment [4], 94% (active). For the same molecule, the inhibition was 13% in experiment [2] and -2% in experiment [3]. For the same molecule, the outcome in experiment [5], in experiment [6], in experiment [7] and in experiment [8] was inactive.

Regarding `Clc1ccc(CNCCCCCCNCc2ccc(Cl)cc2)cc1`, the growth inhibition is 28% in experiment [1] and 96% (active) in experiment [4]. Besides, the inhibition is 53% (active) in experiment [2] and 1% in experiment [3]. For the same molecule, the result in experiment [5], in experiment [6], in experiment [7] and in experiment [8] was inactive.

For `NC1=NC2(CCCCC2)N(OCCOc2ccc(Cc3ccccc3)cc2)C(N)=N1`, the growth inhibition is 22% in experiment [1] and 86% (active) in experiment [4]. The inhibition in experiment [2] is 34%; in experiment [3], 2%. The outcome in experiment [5], in experiment [6], in experiment [7] and in experiment [8] was inactive.

As for `Nc1nccc2ccc(-c3cccc(OCc4ccccc4)c3)cc12`, the growth inhibition was 81% (active) in experiment [1] and 101% (active) in experiment [4]. Also, the inhibition was 47% in experiment [2] and 5% in experiment [3]. Moreover, the outcome in experiment [5], in experiment [6], in experiment [7] and in experiment [8] was inactive.

`c1ccc(-c2ccc3c(Nc4ccc5[nH]ccc5c4)ccnc3c2)nc1`: the growth inhibition in experiment [1] is 78% (active); in experiment [4] it was 91% (active). Also, the inhibition in experiment [2] is 11%; in experiment [3], -7%. The outcome in experiment [5], in experiment [6], in experiment [7] and in experiment [8] was inactive.

As for `CCN(CC)CCn1c(=N)n(CC(O)c2ccc(Cl)c(Cl)c2)c2ccccc21` (stereo not given), the growth inhibition in experiment [1] is 88% (active); in experiment [4], 99% (active). In addition, the inhibition in experiment [2] is 35%; in experiment [3], 6%. For the same molecule, the outcome in experiment [5], in experiment [6], in experiment [7] and in experiment [8] was inactive.

Regarding `CN(C)CCOc1cc(NC(=O)Nc2ccc(-c3ccncc3)c3ccccc23)ccc1I`, the growth inhibition in experiment [1] was 46%; in experiment [4], 97% (active). Further, the figures for the inhibition in experiment [2] and in experiment [3] were 35% and -3%, respectively. Besides, the result in experiment [5], in experiment [6], in experiment [7] and in experiment [8] was inactive.
